Inconclusive results are not listed. Unmarked numbers belong to inactive results. Active and inactive are the calls of the source. The call rests on the fitted dose curve; in most records, active means well fitted activation curve with a large enough effect; inconclusive means small, poorly fitted or top-dose-only effect; inactive means no such curve, though single readings can be large or run the other way.
biological target: Cellular tumor antigen p53 (Homo sapiens) (UniProt P04637); test: Primary qHTS for small molecule compounds that upregulate eGFP-tagged delta133p53alpha (in N-terminal) cells. (AID 2060322); conditions: NCI-H358 eGFP-delta133p53alpha fluorescence, 24 h; activation: active compounds read high; further: nearly all actives have a fitted effect of over 75% in size;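 on activation: series mostly up to about 56 µM; 0% = DMSO vehicle and 100% = reference activator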
Summary of the method: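 NCI-H358 cells pre-induced 24 h with 10 ng/ml doxycycline to express N-terminal eGFP-delta133p53alpha, then dosed 24 h at 37C without doxycycline; fixed, Hoechst-stained, GFP intensity by laser scanning cytometry, normalized to DMSO (0%) and 57.5 uM 5-azacytidine (100%).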
Potency means the concentration at half of the fitted maximal effect.

Cellular tumor antigen p53 (Homo sapiens), sequence (P04637 whole entry, looked up): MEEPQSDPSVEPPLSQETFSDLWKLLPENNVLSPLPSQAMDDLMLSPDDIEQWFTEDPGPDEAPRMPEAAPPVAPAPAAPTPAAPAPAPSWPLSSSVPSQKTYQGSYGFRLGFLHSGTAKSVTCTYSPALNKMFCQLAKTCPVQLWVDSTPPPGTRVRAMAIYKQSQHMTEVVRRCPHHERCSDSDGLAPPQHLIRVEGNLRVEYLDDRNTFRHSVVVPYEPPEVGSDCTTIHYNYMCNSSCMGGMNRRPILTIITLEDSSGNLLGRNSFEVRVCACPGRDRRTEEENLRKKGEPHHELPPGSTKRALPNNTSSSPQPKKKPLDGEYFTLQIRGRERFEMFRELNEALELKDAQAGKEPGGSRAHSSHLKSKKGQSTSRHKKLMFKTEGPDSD

Row | SMILES | activation | Potency
1 | OCc1ccc(Cl)cc1Cl | -7.53% | 
2 | O=C1CC(c2ccc(Cl)cc2)CC(=O)N1 | -11.9% | 
3 | CC1(C)OC(=O)NC1=O | -15.3% | 
4 | Nc1ccc(S(=O)(=O)Nc2ccccc2)cc1 | -15.9% | 
5 | C1=CC2C3C=CC(C3)C2C1 (stereo not given) | 16.4% | 
6 | Cc1cccc(C=NNc2cc(N3CCOCC3)nc(OCCc3ccccn3)n2)c1 | -13.3% | 
7 | O=C(C=Cc1ccc(CN(CCO)CCc2c[nH]c3ccccc23)cc1)NO | 23.4% | 
8 | CC(=O)OCC(=O)[C@@]1(O)CC[C@H]2[C@@H]3CCC4=CC(=O)C=C[C@]4(C)[C@@]3(F)[C@@H](O)C[C@@]21C | -10.7% | 
9 | C[C@@H]1C[C@H]2[C@@H]3CCC4=CC(=O)C=C[C@]4(C)[C@@]3(F)[C@@H](O)C[C@]2(C)[C@H]1C(=O)CO | 0.837% | 
10 | Nc1ccc(O)c(C(=O)O)c1 | -19.2% | 
11 | Nc1ccccc1NC(=O)CCCCCCC(=O)Nc1ccccc1 | -13.4% | 
12 | C#C[C@]1(O)CC[C@H]2[C@H]3CCc4cc(OC)ccc4[C@H]3CC[C@@]21C | -30% | 
13 | CC(C)C(=O)Nc1cccc(C(F)(F)F)c1 | -15.3% | 
14 | C=CC[C@@H]1C=C(C)C[C@H](C)C[C@H](OC)[C@H]2O[C@@](O)(C(=O)C(=O)N3CCCC[C@H]3C(=O)O[C@H](C(C)=C[C@@H]3CC[C@H](O)[C@H](OC)C3)[C@@H](C)[C@@H](O)CC1=O)[C@@H](C)C[C@@H]2OC | 23.1% | 
15 | O=C(O)CCC(=O)c1ccc(-c2ccccc2)cc1 | -11.9% | 
16 | O=c1ccn([C@@H]2O[C@H](CO)[C@H](O)[C@H]2O)c(=O)[nH]1 | 8.95% | 
17 | CCOCCOC(=O)/C=C/c1ccc(OC)cc1 | -3.95% | 
18 | CCCc1c2oc(C(=O)O)cc(=O)c2cc2c(=O)cc(C(=O)O)n(CC)c12 | -10% | 
19 | CCC(=O)O[C@H]1[C@H](O[C@@H]2[C@@H](C)[C@H](O[C@H]3C[C@@](C)(OC)[C@@H](O)[C@H](C)O3)[C@@H](C)C(=O)O[C@H](CC)[C@@](C)(O)[C@H](O)[C@@H](C)C(=O)[C@H](C)C[C@@]2(C)O)O[C@H](C)C[C@@H]1N(C)C | 0.837% | 
20 | COc1cc([C@@H]2c3cc4c(cc3[C@@H](O[C@@H]3O[C@@H]5CO[C@@H](c6cccs6)O[C@@H]5[C@H](O)[C@@H]3O)[C@H]3COC(=O)[C@H]23)OCO4)cc(OC)c1O | -12.2% | 

Row | SMILES | activation | Potency
21 | Cc1ccc(C(=O)c2ccc(CC(=O)O)n2C)cc1 | 14.1% | 
22 | Cc1c[nH]c(C=C2C(=O)Nc3ccccc32)c1CCC(=O)O |  | 24.3 µM (active)
23 | Cc1ccsc1/C=C/C1=NCCCN1C | -2.51% | 
24 | CC(=O)C1=C(O)C=C2Oc3c(C(C)=O)c(O)c(C)c(O)c3C2(C)C1=O (stereo not given) | 47.4% | 
25 | Cc1ccccc1OCC(O)CO (stereo not given) | 13% | 
26 | COc1ccc(C(=O)NCc2ccc(OCCN(C)C)cc2)cc1OC | -28.8% | 
27 | CC(C)N(CCCNC(=O)Nc1ccc(C(C)(C)C)cc1)C[C@H]1O[C@@H](n2cc(Br)c3c(N)ncnc32)[C@H](O)[C@H]1O | -20.1% | 
28 | CCCCC(CC)COC(=O)c1ccccc1C(=O)O (stereo not given) | -12.6% | 
29 | CCCC(=O)OCOC(=O)C1=C(C)NC(C)=C(C(=O)OC)C1c1cccc(Cl)c1Cl (stereo not given) | -26.6% | 
30 | Cc1cc(CC(=O)O)c(C)n1-c1ccc(Cl)cc1 | 5.86% | 
31 | O=C(N/N=C/c1ccc([N+](=O)[O-])o1)c1ccc(O)cc1 | 24.3% | 
32 | CNCCc1ccccn1 | 5.02% | 
33 | CC(C)C(=O)SCCCCCCC(=O)Nc1nc(-c2ccccc2)cs1 | 49.2% | 
34 | NC(=O)c1cccc2[nH]c(-c3ccc([C@@H]4CCCN4)cc3F)nc12 | -16.8% | 
35 | Oc1c(I)cc(I)c2cccnc12 | -5.86% | 
36 | O=C(O)CCNC(=O)c1ccccc1 | -12.6% | 
37 | c1ccc(CCNc2nc(-c3ccccc3)cs2)cc1 | 20.1% | 
38 | CCN(CC)CC(=O)OCC(=O)[C@@]1(O)CC[C@H]2[C@@H]3CCC4=CC(=O)CC[C@]4(C)[C@H]3[C@@H](O)C[C@@]21C | -4.18% | 
39 | CCC(C(=O)OCCN(CC)CC)c1ccccc1 (stereo not given) | -1.67% | 
40 | CN(CCCN1c2ccccc2CCc2ccccc21)CC(=O)c1ccc(Cl)cc1 | -1.69% | 
